Results as given in PubChem BioAssay (NCI).
The panel holds about 83,000 compounds, 20% with a hit somewhere; the sample as a whole holds those more often.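 Single-concentration screen, 48 h exposure, 96-well plates. Endpoint: percent growth. Below 10 = active.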 Values without a mark were called inactive. The source made the active and inactive calls.

Columns and labels:
Experiment in all cases: NCI-60 one-dose screen, 48 h (100 = growth as untreated, 0 = no growth, -100 = all killed)
Details in all cases: 10 µM unless noted
HCT-15 colon = system: HCT-15 colon
HT29 colon = system: HT29 colon
SNB-75 CNS = system: SNB-75 CNS
SNB-19 CNS = system: SNB-19 CNS
U251 CNS = system: U251 CNS
PC-3 prostate = system: PC-3 prostate
SK-MEL-5 melanoma = system: SK-MEL-5 melanoma
UACC-62 melanoma = system: UACC-62 melanoma
LOX IMVI melanoma = system: LOX IMVI melanoma
SK-MEL-28 melanoma = system: SK-MEL-28 melanoma
SK-MEL-2 melanoma = system: SK-MEL-2 melanoma
EKVX NSCLC = system: EKVX NSCLC
SN12C renal = system: SN12C renal
UO-31 renal = system: UO-31 renal
TK-10 renal = system: TK-10 renal
ACHN renal = system: ACHN renal
CAKI-1 renal = system: CAKI-1 renal
CCRF-CEM leukemia = system: CCRF-CEM leukemia
MOLT-4 leukemia = system: MOLT-4 leukemia
A498 renal = system: A498 renal

Structure (SMILES)	growth (HCT-15 colon)	growth (HT29 colon)	growth (SNB-75 CNS) [%]	growth (SNB-19 CNS) [%]	growth (U251 CNS) [%]	growth (PC-3 prostate) [%]	growth (SK-MEL-5 melanoma)	growth (UACC-62 melanoma)	growth (LOX IMVI melanoma)	growth (SK-MEL-28 melanoma) [%]	growth (SK-MEL-2 melanoma) [%]	growth (EKVX NSCLC) [%]	growth (SN12C renal) [%]	growth (UO-31 renal)	growth (TK-10 renal) [%]	growth (ACHN renal)	growth (CAKI-1 renal) [%]	growth (CCRF-CEM leukemia)	growth (MOLT-4 leukemia)	growth (A498 renal) [%]
COc1ccc(/C=C(\C(=O)NCc2cccnc2)S(=O)(=O)c2ccccc2)cc1OC	28.3%	9.86% (active)	54.2	38.4	32.2	36.5	64.6%	34.9%	4.04% (active)	34.6	54.6	38.9	10.9	38.8%	46.4	52.8%	36.1	9.07% (active)	39.3%	
CCN(CC)CCOc1ccc(C(=O)/C=C\c2ccc(Cl)cc2Cl)cc1	2.05% (active)	-19.6% (active)	82.9	56.7	24.9	23.3	6.5% (active)	-34.5% (active)	-77.3% (active)	32.5	81	63.5	43.4	25%	75.9	52.7%	55	7.28% (active)	-13.1% (active)	
COC1/C=C/OC2(C)Oc3c(C)c(O)c4c(O)c(c(/C=N/N(c5ccccc5)c5ccccc5)c(O)c4c3C2=O)NC(=O)C(C)=C/C=C/C(C)C(O)C(C)C(O)C(C)C(OC(C)=O)C1C (configuration not stated)	41.4%	45.5%	66.9	71.2	41.8	38.7	-98.8% (active)	48.3%	47.4%	39.1	82.2	67	70.9	65.8%	55.8	65%	66.8	21.7%	35.1%	
CC(=O)Nc1sc2c(c1-c1nc3ccccc3s1)CNC2	11.3%	15.7%	29.5	26.8	27.3	21.7	17.4%	20.1%	3.64% (active)	34.2	23.2	30.6	27.9	6.46% (active)	29	9.91% (active)	23.8		10.4%	36.6
CCOC(=O)/C(=C(/C)NCC(C)C)c1cc(O)c(O)c2c(C)cc(=O)[nH]c12	29.8%	111%	78.2	50.9	46.8	34.3	43.2%	66.8%	38.1%	71	69.1	89.3	42.9	59.3%	77.7	47.8%	51.4		10.5%	79.2
CC1(C)CC(=O)C2=C(C1)C(c1ccc(Cl)cc1)n1ncc(C#N)c1N2 (configuration not stated)	105%	106%	75.6	96.5	97.8	90.4	95.4%	89.8%	107%	112	103	92.8	90.9	85.5%	107	93.2%	90.3	98.4%	98.1%	
CCCn1c(=S)sc2c(NNC(C)=O)nc(C)nc21	90.2%	103%	89.9	92.4	91.1	90.3	96.4%	93%	87%	141	92.5	88.5	101	90%	94.5	88.1%	70.7	88%	114%	
COc1ccc(Oc2ccc(/C=C/C(=O)c3cc4ccccc4oc3=O)cc2)cc1	80.5%	108%	50.2	91.7	87	75.3	92.7%	76.7%	70.7%	98.6	102	94.5	86.1	48%	147	91.3%		28.1%	57.9%	121
